# Hits are enriched below; roughly 2.3% of the tested compounds scored in any of these assays.
# UHRF1 MBD2 ctr: human UHRF1 methylated DNA binding inhibitors. Q96T88. UHRF1 binding to methylated oligo, TR-FRET. inhibition, % at 4.4 µM. 0.75% of 370,000 active. AID 687016; in the data active means inhibition above about 21%;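 further: UHRF1 SRA domain binding a hemimethylated CpG hairpin DNA probe; 0% = median of test compound wells and 100% = reference inhibitor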
# PLC-gamma1 inh: PLC-gamma1 (human) inhibition, primary screen. P19174. purified PLC-gamma1, fluorogenic substrate, fluorescence. inhibition, % at 12.2 µM. 0.84% of 370,000 active. AID 720700; in the data active means inhibition above about 9.5%
# LEDGF integ inh: blocks HIV-1 LEDGF/p75-dependent DNA integration | TR-FRET IN-LEDGF/p75 DNA integration, Eu/Cy5 | inhibition, % at 3.7 µM | 0.64% of 370,000 active | AID 743269;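 active means inhibition above the screen-wide mean plus 3 SD, cut at about 13% in these data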;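 further: signal is the Cy5 over europium emission ratio at 671 and 618 nm; 0% = plate median of compound wells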
# MBD2 inh: blocks human MBD2 binding to methylated DNA | inhibition, % at 4.4 µM | 0.31% of 370,000 active | Q9UBB5 | TR-FRET, MBD2 binding to methylated oligonucleotide; in the data active means inhibition above about 13%
# PLCb3 inh: PLC-beta3 (human) inhibition, primary screen | Q01970 | 0.18% of 370,000 active | Purified PLC-beta3, fluorogenic substrate, fluorescence | AID 720704 | inhibition, % at 12.2 µM;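 further: 0% = median of compound wells on plate and 100% = full blocker control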
# PLCgamma1 ctr: PLC-gamma1 inhibition, counter-screen for PLC-beta3 hits; shares compounds with PLC-gamma1 inh; purified PLC-gamma1, fluorogenic substrate, fluorescence; inhibition, % at 12.3 µM; 3.1% of 3,300 active; AID 743258; in the data active means inhibition above about 9.5%
# PLCb3 confirm: confirmation of human PLC-beta3 inhibitors; shares compounds with PLC-gamma1 inh; purified PLC-beta3, fluorogenic substrate fluorescence; inhibition, % at 12.3 µM; AID 743261; 1% of 3,300 active
# Numbers without * were called inactive; i = inactive; / = not tested or not shown. Unless noted, no stated cut-off is given here; in the data, active means inhibition above about 11%; inactive means the rest.
SMILES,UHRF1 MBD2 ctr,PLC-gamma1 inh,LEDGF integ inh,MBD2 inh,PLCb3 inh,PLCgamma1 ctr,PLCb3 confirm
CC(/C=C/c1cccc([N+](=O)[O-])c1)=N\NC(=O)c1ccncc1,3,13*,-2,7,1,3,4
COc1ccc(CNC(=O)CCC(=O)Nc2nnc(CC(C)C)s2)cc1,-1,12*,10,-5,-3,-6,-4
O=C(O)c1ccccc1C(=O)Nc1ccc(S(=O)(=O)N2CCCC2)cc1,2,10*,-3,1,5,-3,2
Cc1cc[n+](-c2[nH]c(=O)sc2/C=N/N=C(\[O-])c2ccncc2)cc1,-9,11*,3,-2,3,2,7
O=C(COC(=O)CCCNC(=O)c1ccc(Cl)cc1)NCc1ccccc1Cl,0,4,-1,3,0,/,/
CCOC(=O)[C@]12CCCC=C1N(CCCOC)C(=O)[C@@H]2CC(=O)NCc1cccc(C(F)(F)F)c1,1,0,-2,-3,0,/,/
O=S(=O)(c1ccccc1)c1ccccc1/C=N\O,1,11*,3,0,1,-4,-5
COc1ccc(C(=O)Nc2ccc(OC)c([N+](=O)[O-])c2)cc1Br,0,3,5,-4,4,/,/
Cc1ccc2nsnc2c1S(=O)(=O)NCCc1c(C)[nH]c2ccc(F)cc12,-4,10*,7,-2,8,-1,-3
CCCCCCCCN1C(=O)[C@@H](CC(=O)N2CCCC2)C[C@@]2(C(=O)OC)C1=C[C@H](COCc1ccccc1)O[C@@H]2C,-1,-1,1,2,-1,/,/
CCC1CCCCN1CCCNC(=O)c1cn(C)c2ccc(S(=O)(=O)N(C)C3CCCCC3)cc2c1=O (centres undefined),23*,12*,6,6,-9,-6,1
Cc1ccc(S(=O)(=O)N2CCOCC2)cc1NC(=O)c1cc2ccccc2oc1=O,1,10*,6,2,-3,-4,1
COC(=O)c1ccccc1NC(=O)Nc1ccc2c(c1)OCO2,-1,1,2,-4,2,/,/
CCOC(=O)N1CCN(C(=O)C[C@H]2C[C@@]3(C(=O)OC)C(=C[C@H](C(C)C)O[C@@H]3C3CC3)N(CCC3=CCCCC3)C2=O)CC1,0,0,0,1,0,/,/
CC(C)CCNC(=O)Cn1c(=O)oc2cc(S(=O)(=O)N3CCc4ccccc43)ccc21,2,4,4,-1,12*,-4,-1
Cc1ccc(NC(=O)Cn2sc3nc(C)cc(C)c3c2=O)c(Cl)c1,6,13*,3,-4,-1,-6,-2
O=C1Cc2ccccc2C(=O)N1c1cccc(Cl)c1,-1,-5,-5,-3,-11,/,/
O=C(NCC1CCCO1)c1cnn2c1NC(c1ccccc1)CC2C(F)(F)F (centres undefined),0,12*,-1,0,10,-8,-7
O=C(Nc1c(-c2ccc(C(F)(F)F)cc2)nc2ncccn12)C1CC1,-3,i,-2,0,i,/,/
CCOc1cc(CNCCc2ccc(S(N)(=O)=O)cc2)ccc1OCc1ccc(Cl)cc1,7,21*,-3,3,9,3,2
COc1ccc(C2C(C(=O)Nc3ccc(Cl)cc3)CCC(=O)N2c2ccc(OC)cc2)cc1 (centres undefined),3,2,1,-1,0,/,/
COc1ccc(CN(C)S(=O)(=O)c2ccc3c(c2)OCCO3)cc1,1,12*,7,4,-2,-4,-5
Cc1ccc(OCC(=O)Nc2cc(S(=O)(=O)N3CCCCC3)ccc2C)c([N+](=O)[O-])n1,4,10*,0,3,1,-4,-1
COc1ccccc1/C=C/C=N/NC(=O)Cc1cccn1C,-7,-18,4,-6,-28,/,/
Cc1cccc(NC2=C(NC(=O)c3ccccc3)C(=O)c3ccccc3C2=O)c1,-13,10*,11,-20,6,5,4
SMILES,UHRF1 MBD2 ctr,PLC-gamma1 inh,LEDGF integ inh,MBD2 inh,PLCb3 inh,PLCgamma1 ctr,PLCb3 confirm
COCCCN1C(=O)[C@H](CC(=O)NCc2ccc(OC)c(OC)c2)[C@]2(C(=O)OC)CCCCC=C12,-1,1,0,-6,3,/,/
Cc1ccnc(NS(=O)(=O)c2cccc3nsnc23)c1,7,9.9*,-3,-3,2,-6,-2
O=C(CSc1ncnc2sc3c(c12)CCCC3)Nc1ccc(Oc2ccccc2)cc1,1,8,7,-2,4,/,/
CCn1cc(Br)c(C(=O)NCc2ccco2)n1,2,10*,2,-1,9,-7,-3
O=C1CSc2ccc(C(=O)N3CCCC(C(=O)N4CCCN(Cc5ccccc5)CC4)C3)cc2N1 (centres undefined),-2,3,8,-5,-2,/,/
CCCn1c(=O)c(F)cn(Cc2ccc(OC)c([N+](=O)[O-])c2)c1=O,4,4,-1,-2,12*,-5,0
COc1ccc(CNC(=O)O[C@H]2CC[C@@]34CCCN3C(=O)CCC[C@H]4C2)cc1OC,1,2,1,-2,2,/,/
COc1ccc(C(CC(=O)N2CCCC2)c2ccc(F)cc2)cc1 (centres undefined),3,11*,2,2,2,5,4
CCCNC(=O)C1(C)CCN(C(=O)c2cc(C)nn2C(C)(C)C)C1 (centres undefined),3,2,1,-4,-1,/,/
CCN1CCN(S(=O)(=O)c2cccc3nsnc23)CC1,0,5,0,-2,13*,-3,2
O=C(CCCN1C(=O)/C(=C\c2ccccc2)SC1=S)Nc1ccc(O)cc1C(=O)O,0,4,2,-3,-2,/,/
COc1ccc(CN(C)C(=O)c2ccc(NS(=O)(=O)c3ccc4[nH]c(=O)[nH]c4c3)cc2)c(OC)c1,1,15*,-1,2,-2,1,-5
COc1ccc(N(C(=O)Cc2cccs2)C(C(=O)NC2CCCCC2)c2cccn2C)cc1OC (centres undefined),-4,-6,-4,-9,1,/,/
Cc1ccccc1NC(=O)C1c2cccc[n+]2CC(=O)N1Cc1ccc2c(c1)OCO2 (centres undefined),-2,-5,2,-7,-3,/,/
O=C(NCC1CCCO1)c1ccc(Oc2ccc([N+](=O)[O-])cc2)cc1 (centres undefined),2,3,-1,-3,-2,/,/
O=[N+]([O-])c1cccc(OC[C@@H](O)CN2CCC(C(O)(c3ccccc3)c3ccccc3)CC2)c1,0,2,0,1,1,/,/
COC(=O)[C@H](C(C)C)N1CCc2nnn(CC3CCCCC3)c2-c2ccccc2S1(=O)=O,-2,0,1,-5,4,/,/
C=CCNC(=O)N1CCC(c2nc3ccc(Cl)cc3[nH]2)CC1,1,6,5,1,4,/,/
Cc1cccc(N2C(S)=C(C#N)C(=O)NC23CCCCC3)c1,-1,1,1,-1,0,/,/
Cc1cccc(Nc2nnc(SCC(=O)Nc3ccc(C(=O)O)cc3)s2)c1,4,9.8*,6,0,0,-4,-4
CN(C)S(=O)(=O)c1cccc(C(=O)N/N=C\c2cccc(C#N)c2)c1,-1,-2,-2,0,-1,/,/
